According to ChEMBL document CHEMBL4513146, “CO-ADD screening of Karazin Kharkiv National University (Ukraine) compounds”:
Results with a measured potency or affinity are listed apart.

How the values were obtained:
[1] = system: Klebsiella pneumoniae; conditions: Concentration 32 ug.mL-1;; ASSAY_TEST Inhibition of Bacterial Growth; detection method Absorption (OD600); MEDIA CAMHB; plate type 384well; NBS; CORNING #3640; time 18 hr
[2] = system: Candida albicans; conditions: Concentration 32 ug.mL-1; ASSAY_TEST Inhibition of Fungal Growth; detection method Absorption (OD530)
[3] = system: Cryptococcus neoformans; conditions: Concentration 32 ug.mL-1; ASSAY_TEST Inhibition of Fungal Growth; detection method Resazurin; Absorption (OD600-OD570); plate type 384well; NBS; CORNING #3640

SMILES | Inhibition [1] | Inhibition [2] | Inhibition [3]
COc1ccc(CN(c2ccc(F)c(F)c2)S(=O)(=O)c2ccc3nncn3c2)cc1 | 12.63% | 0.74% | -4.76%
CCCCOc1ccc(-c2cc3c4nnc(SCC(=O)NCc5ccc(OC)cc5)n4ccn3n2)cc1 | 6.37% | 17.75% | -16.44%
COc1cc(NC(=O)Cn2nc3c(Oc4ccccc4)nccn3c2=O)cc(OC)c1OC | 10.24% | 3.29% | -9.79%
Cc1ccc(Oc2nc3ccccc3n3c(=O)n(CC(=O)Nc4cccc(C(F)(F)F)c4)nc23)cc1 | 8.2% | 1.82% | -21.42%
COc1ccc(-c2cc3c4nn(CC(=O)NCc5ccc(Cl)cc5)c(=O)n4ccn3n2)cc1 | 20.18% | 0.12% | -24.2%
COc1cccc(CN(c2cccc(C)c2)S(=O)(=O)c2ccc3nnc(C)n3c2)c1 | 4.27% | 0.75% | -14.81%
O=c1n(Cc2cccc(C(F)(F)F)c2)nc2c(S(=O)(=O)N3CCCC3)cccn12 | 13.65% | 1.01% | -8.52%
COc1ccc(C)cc1NC(=O)Cn1nc2c(N3CCSCC3)nc3ccccc3n2c1=O | 14.66% | -2.66% | -24.78%
Cc1ccc(NC(=O)Cn2nc3c(N4CCCC4)nccn3c2=O)cc1Cl | 13.96% | 0.98% | -21.34%
Cc1nnc2c(S(=O)(=O)N(Cc3ccc(F)cc3)c3ccc(F)c(F)c3)cccn12 | 11.53% | 8.25% | -10.38%
Cc1nnc2c(SCC(=O)Nc3ccc4c(c3)OCCO4)nc3ccccc3n12 | 9.06% | 1.7% | -7.59%
Cc1ccccc1CN(c1ccc(C(C)C)cc1)S(=O)(=O)c1cccn2cnnc12 | 21.6% | 3.03% | -21.28%
O=C(Cn1nc2c3cc(-c4ccc(F)cc4)nn3ccn2c1=O)N1CCN(c2ccccc2F)CC1 | 8.2% | 2.96% | -19.92%
CC(C)CCn1c(=O)c2sccc2n2c(=O)n(CCOc3ccccc3)nc12 | 15.26% | 12.41% | -11.28%
O=C(Cn1nc2c(Oc3ccccc3)nccn2c1=O)Nc1ccc(Cl)cc1 | 8.01% | -0.31% | -10.29%
COc1ccc(NC(=O)c2ccc3nn(CC(=O)Nc4ccc(S(C)(=O)=O)cc4)c(=O)n3c2)cc1 | 1.84% | 15.13% | -4.16%
O=C(CSc1nnc2c3cc(-c4ccc(F)cc4)nn3ccn12)NCc1ccccc1 | 0.49% | 0.97% | -18.29%
Cc1cc2nn(CC(=O)N3CCOCC3)c(=O)n2c(Nc2ccc(C)c(F)c2)n1 | 15.3% | 1.38% | -5.57%
CC(C)c1ccc(N(Cc2cc(F)cc(F)c2)S(=O)(=O)c2cccn3cnnc23)cc1 | 4.84% | 0.58% | -6.06%
Cc1cc2nn(CC(=O)NCc3ccccc3)c(=O)n2c(-c2ccc(C(F)(F)F)cc2)n1 | -2.81% | 22.82% | -6.62%

SMILES | Inhibition [1] | Inhibition [2] | Inhibition [3]
CCc1ccc(NC(=O)Cn2nc3c(Oc4cccc(OC)c4)nccn3c2=O)cc1 | -4.18% | 2.5% | -4.27%
CC(C)CCn1c(=O)c2ccc(C(=O)NC3CCCCC3)cc2n2c(=S)[nH]nc12 | 1.69% | 2.77% | -13.59%
COc1ccc(NC(=O)CSc2nnc3c(=O)n(-c4cccc(F)c4)ccn23)cc1OC | 7.43% | 3.49% | -8.06%
CCCN(C)c1nccn2c(=O)n(CC(=O)Nc3cccc(C(F)(F)F)c3)nc12 | 7.15% | -0.05% | -3.78%
CCOc1ccc(NC(=O)Cn2nc3c(Oc4ccc(C)cc4)nccn3c2=O)cc1 | 5.41% | 0.26% | -8.36%
CCc1nnc2c(=O)n(CC(=O)Nc3ccc(Br)cc3F)c3ccccc3n12 | 8.6% | 6.85% | -13.86%
Cc1ccc(CNC(=O)Cn2nc3c(Oc4ccccc4C)nccn3c2=O)cc1 | 12.47% | 1.06% | -7.58%
CCOc1ccc(-n2ccn3c(SCC(=O)NCc4ccccc4Cl)nnc3c2=O)cc1 | 10.62% | 2.57% | -15.06%
CCc1nnc2c(S(=O)(=O)N(Cc3ccc(C)cc3)c3ccc(C(C)C)cc3)cccn12 | 10.84% | 9.31% | -8.19%
Cc1nnc2c(SCC(=O)N3CCN(c4ccc(F)cc4)CC3)nc3ccccc3n12 | 12.85% | 2.24% | -2.43%
O=C(CSc1nnc2c(=O)n(-c3ccc(F)cc3)ccn12)NCC1CCCO1 (stereo not given) | 7.61% | 4.29% | -18.42%
Cc1cc2nn(CC(=O)Nc3cc(F)ccc3F)c(=O)n2c(Nc2ccc(C)c(F)c2)n1 | 8.03% | 1.75% | -8.46%
Cc1ccc(-n2ccn3c(=O)n(Cc4ccccc4)nc3c2=O)cc1C | -0.96% | 0.88% | -10.01%
Cc1cccc(NC(=O)c2ccc3nnc(SCC(=O)Nc4ccc(Br)cc4)n3c2)c1 | 7.72% | 7.81% | -6.93%
COc1cccc(Sc2nc3ccccc3n3c(=O)n(CC(=O)Nc4cccc(C#N)c4)nc23)c1 | 5.87% | 14.41% | -21.13%
COc1cccc(-n2ccn3c(SCC(=O)c4cc(C)ccc4C)nnc3c2=O)c1 | 13.22% | 5.19% | -12.08%
Cc1cccc(C)c1NC(=O)Cn1nc2c(SC3CCCCC3)nccn2c1=O | 8.3% | 20.03% | -18.68%
COc1cccc(-n2ccn3c(SC(C)C(=O)c4ccc(C)c(C)c4)nnc3c2=O)c1 (stereo not given) | 3.32% | 2.99% | -3.88%
Cc1nnc2ccc(S(=O)(=O)N(Cc3cccc(F)c3)c3ccc(Cl)cc3)cn12 | 10.33% | -0.68% | -10.1%
COc1cccc(Oc2nccn3c(=O)n(CC(=O)Nc4ccc(C)cc4Cl)nc23)c1 | 11.4% | 4.48% | -10.48%

SMILES | Inhibition [1] | Inhibition [2] | Inhibition [3]
Cc1ccc(-c2ccc3nn(Cc4c(F)cccc4Cl)c(=O)n3n2)cc1 | 17.42% | -0.59% | -15.06%
Cc1ccc(-n2ccn3c(SCC#N)nnc3c2=O)cc1C | 10.69% | 1.05% | -5.76%
COc1ccc(NC(=O)Cn2nc3ccc(SC(C)(C)C)nn3c2=O)cc1OC | 16.54% | -0.86% | -14.12%
COc1cccc(CN(c2ccc(F)cc2)S(=O)(=O)c2cccn3cnnc23)c1 | -0.69% | -0.06% | -1.54%
COc1cccc(Oc2nccn3c(=O)n(CC(=O)NC4CCCCC4)nc23)c1 | 9.68% | -1.29% | -8.14%
Cc1cc(C)cc(N(Cc2cccc(Cl)c2)S(=O)(=O)c2cccn3cnnc23)c1 | 9.53% | 1.12% | -7.68%
CCCCn1c(=O)c2sccc2n2c(=O)n(CC(=O)N(C)c3ccccc3)nc12 | -1.65% | -0.48% | -15.83%
CC(C)(C)NC(=O)Cn1nc2n(Cc3cccs3)c(=O)c3sccc3n2c1=O | 3.31% | -0.71% | -8.9%
COc1ccc(NC(=O)Cn2nc3nc(Nc4ccc(F)cc4)ccn3c2=O)cc1F | 11.34% | 0.24% | -11.45%
Cc1ccc(-c2nnc3c(=O)n(CC(=O)Nc4cc(C)cc(C)c4)c4ccccc4n23)cc1 | 11.28% | -1.05% | -21.63%
COc1ccccc1N1CCN(C(=O)Cn2nc3c(Oc4ccc(C)cc4)nccn3c2=O)CC1 | 13.94% | 1.98% | -10.45%
O=C(CSc1nc2ccccc2n2cnnc12)N1CCN(c2ccc(F)cc2)CC1 | 8.82% | 1.33% | 6.24%
COc1ccc(-c2cc3c4nnc(SCC(=O)Nc5ccccc5Cl)n4ccn3n2)cc1 | 1.23% | 2.61% | -26.87%
Cc1nnc2c(S(=O)(=O)N(Cc3ccccc3F)c3ccc(C(C)C)cc3)cccn12 | 0.43% | 0.44% | -4.75%
CSc1cccc(NC(=O)Cn2nc3ccc(-c4ccc(C)c(C)c4)nn3c2=O)c1 | -6.08% | 28.21% | -10.99%
Cc1nnc2c(=O)n(CC(=O)Nc3ccccc3Br)c3ccccc3n12 | 8.13% | 2.04% | -7.03%
Cc1ccc(Oc2nccn3c(=O)n(CC(=O)Nc4ccc(Cl)cc4F)nc23)cc1 | 8.24% | 4.29% | -15%
O=S(=O)(c1ccc2nncn2c1)N(Cc1cc(F)cc(F)c1)c1ccc(F)cc1 | 7.07% | 0.51% | -5.99%
COc1cccc(-n2ccn3c(SCC(=O)c4c[nH]c5ccccc45)nnc3c2=O)c1 | 10.78% | 4.57% | -9.55%
CCc1ccccc1Sc1nccn2c(=O)n(CC(=O)Nc3cc(Cl)c(OC)cc3OC)nc12 | -2.45% | 17.44% | -4.37%
